Data on 103 compounds can be found in PubChem BioAssay AID651568 (National Center for Advancing Translational Sciences (NCATS), 2012).

In all, about 1,200 compounds went through this assay and about 55 (5%) were called active. Where a call stands in place of a potency, no number is given. Another 15% or so got no clear call; they are omitted. Calls follow the shape of the dose curve; as a rule, active = well fitted inhibition curve with a large enough effect; inconclusive = small, poorly fitted or top-dose-only effect; inactive = no such curve, though single readings can be large or run the other way. The sample as a whole holds a higher share of actives than the screen did.
Potency is read from the fitted curve at half-maximal effect.

This assay is described as follows: qHTS Assay to Find Inhibitors of Chronic Active B-Cell Receptor Signaling: Hit Validation in Renilla Reporter Assay. Also: nearly all actives have a fitted effect of over 70% in size. To be noted: TMD8 IkB-Renilla luciferase reporter, NF-kB signaling; series mostly up to 57.5 µM. The source says: Diffuse large B-cell lymphoma (DLBCL) is the most common category of non-Hodgkin lymphoma, with ~20,000 new cases per year in the United States. DLBCL should be regarded as a collection of different neoplasms. Microarray gene expression analysis has defined two principal types of DLBCL, named for their similarity to normal B cell stages or activation states: a germinal center B-cell (GCB) type, and an activated B-cell (ABC) type. In ABC-DLBCL, a constitutive high-level activity of the NF-kappaB family of transcription factors has been observed (1) and NF-kappaB target genes are more highly expressed in ABC primary tumors than in GCB tumors. Functional studies have shown a constitutive high-level activity of the IkappaB (inhibitor of kappa-B) kinase (IKK) complex. […] Further analysis of DLBCL primary tumors for NF-kappaB target gene expression imply that although CARD11 is required for constitutive IKK activity in all ABC-DLBCL lines, mutations in CARD11 may be the root cause of IKK activation only in lines or tumors with such mutations. In other words, CARD11 mutations may explain NF-kappaB activation in only 10% of ABC-DLBCL cases. […] This process has been termed 'chronic active BCR signaling' (CABS). The goal of this screen is to find small-molecule inhibitors of the CABS pathway found in ABC-DLBCL lines using a cell-based assay that measures IkappaBalpa stability, which has already been extensively validated in the OCI-Ly3 line (PubChem AID:445; REF: 4). […] Hits from the primary screen were tested in this orthogonal secondary assay. NIH Molecular Libraries Probe Production Network [MLPCN] NIH Chemical Genomics Center [NCGC] MLPCN Grant: R03 DA031086 PI Name: Dr. R. Eric Davis
The IkB-Photinus/Renilla reporter assay differs from the primary assay in that the reporters are constitutively expressed, and based on luciferases that are different from the click beetle luciferases and each other. These differences should help to eliminate artifactual sources of activity specific to the primary assay. This assay uses the Dual-Glo substrate from Promega; extensively validated in a 96-well format, it could be converted to a smaller-well format. All lines needed for the IkB-Photinus/Renilla assay have already been prepared and extensively validated
Take `Cc1cc(Cl)n2c(nc3cc(F)c(F)cc32)c1C#N`: the Potency is 1.69 µM (active).
Regarding `O=C(/C=C/c1cccs1)c1cc(Br)ccc1OC(=O)N1CCOCC1`, the Potency was 26.9 µM (active).
As to `COC(=O)C1=C(C)NC(C)=C(C(=O)OC)C1/C=C/c1ccccc1`, the Potency entry is “inactive”.
As to `COc1cc(OC)cc(C(=O)Oc2c(CN3CCOCC3)cc(Cl)c3cccnc23)c1`, the Potency entry was “inactive”.
On to `CCOC(=O)C1=C(C)NC(C)=C(C(=O)OCC)C1/C=C/c1ccccc1`, for which the Potency result is “inactive”.
Turning to `O=C(Oc1c(CN2CCOCC2)cc(Cl)c2cccnc12)c1ccc(F)cc1`, the Potency result was “inactive”.
Turning to `S=c1nn[nH]n1C12CC3CC(CC(C3)C1)C2`, the Potency result was “inactive”.
Take `COc1cccc(N2CC(O)=C(c3nc4ccccc4s3)C2=N)c1`: the Potency result is “inactive”.
Turning to `CCn1ncc(C2=NOC(C(=O)NCc3ccccc3)C2)c1C` (stereo not drawn), the Potency entry was “inactive”.
Next, `Cc1ccc(C(=O)c2cc([N+](=O)[O-])ccc2N2CCOCC2)c(C)c1`: “inactive”.
For `CCOc1cc(/C=C2\CN(C)C/C(=C\c3ccc(O)c(OCC)c3)C2=O)ccc1O`, the Potency was 5.36 µM (active).
As to `CC(=O)c1cc(C#N)c(SCCC(C)C)nc1C`, the Potency entry was “inactive”.
Next, `CCOc1ccc(S(=O)(=O)NCc2ccccn2)cc1NC(=O)c1ccccc1F`: “inactive”; `CCOc1ccccc1NS(=O)(=O)c1ccc(-c2cnc(C3CC3)o2)cc1`: “inactive”; `Oc1cccc(Nc2nc(N3CCOCC3)nc(N3CCOCC3)n2)c1`: “inactive”.
For `CCOC(=O)c1c(C)n(C)c2ccc(OC)c(NC(=O)CN3CCC4(CC3)OCCO4)c12`, the Potency result is “inactive”.
For the compound `CCc1ccc(NC(=O)C(C)OC(=O)/C=C/c2ccc(O)c(OC)c2)cc1` (stereo not drawn), the Potency entry was “inactive”.
As for `Cc1ccc(C)c(NS(=O)(=O)c2ccc(-c3cnc(C4CC4)o3)cc2)c1`, the Potency result is “inactive”.
Take `CCC1=Nc2cc(C(=O)NCCCOC(C)C)ccc2Sc2ccc(C)cc21`: the Potency result was “inactive”.
To `CCN(c1ccccc1)S(=O)(=O)c1ccc(C(=O)NNC(=O)c2ccccc2F)cc1` belongs “inactive”; to `CCCc1nnc(NC(=S)Nc2ccccc2)s1`, “inactive”; to `CCc1ccc(CCC(=O)Nc2ncc(Cc3ccccc3Cl)s2)o1`, “inactive”.
Consider `CC(C)n1c(SCC(=O)Nc2ccccc2)nc2c1c(=O)n(C)c(=O)n2C`, for which the Potency result is “inactive”.
With `N=C1SCC(=O)N1c1ncc(Cc2ccccc2Cl)s1`, the Potency was 8.49 µM (active).
Consider `COc1ccccc1CNS(=O)(=O)c1ccc(-c2cc(C)no2)cc1`, for which the Potency entry was “inactive”.
As for `COc1ccc(/C=C/c2ccncc2)cc1OC`, the Potency entry was “inactive”.
With `COc1ccc(-c2[nH]ncc2/C=C(\C#N)C(=O)NC2CC2)cc1`, the Potency entry was “inactive”.
Take `COc1cc(C2C(C#N)=C(N)Oc3cc(N)ccc32)cc(OC)c1OC` (stereo not drawn): the Potency result is “inactive”.
For the compound `COc1ccc(/C=C/C(=O)c2cc(F)ccc2OC(=O)c2ccccc2OC)cc1OC`, the Potency was 6.75 µM (active).
As for `O=C(c1cc([N+](=O)[O-])ccc1N1CCOCC1)N1CCN(c2ccccc2)CC1`, the Potency result was “inactive”.
As to `NC(=S)N=Nc1c(O)n(Cc2ccc(Br)cc2)c2ccccc12`, the Potency entry was “inactive”.
As for `COc1cccc(/C=N/Nc2nc(Nc3ccccc3)nc(-n3nc(C)cc3C)n2)c1O`, the Potency entry is “inactive”.
Next, `O=C(N1CCN(c2ccccn2)CC1)N1c2ccccc2Sc2ccccc21`: “inactive”; `COc1ccc(-c2cnnn2-c2ccc(NC(=O)c3ccc(S(=O)(=O)N4CCCCC4)cc3)cc2)cc1OC`: “inactive”; `CC1CCc2c(sc(NC(=O)CSc3nc(N)cc(=O)[nH]3)c2C(N)=O)C1` (stereo not drawn): “inactive”.
`CCOc1ccc(C2=Nn3c(nnc3-c3ccccc3OC)SC2)cc1`: the Potency entry was “inactive”.
For the compound `COc1ccc(/C=N/NC(=O)CCn2cnc(-c3ccccc3)c2-c2ccccc2)cc1OC`, the Potency result is “inactive”.
Next, `COc1ccc(C)cc1NC(=O)CNC(c1ccccc1)c1ccc(C)cc1` (stereo not drawn): “inactive”; `C=CCn1c(SCC(=O)Nc2cccc(S(N)(=O)=O)c2)nc2sc(C)c(C)c2c1=O`: “inactive”.
As for `Cc1ccc(C(=O)c2cc([N+](=O)[O-])ccc2N2CCCCC2)cc1C`, the Potency entry was “inactive”.
To `Cc1c(C(=O)N/N=C/c2ccc(Cl)cc2)[nH]c2ccc(Cl)cc12` belongs “inactive”; to `Cc1ccc(/C=N/NC(=O)c2cc(-c3ccncc3)nc3ccccc23)o1`, “inactive”.
To `Cc1ccc(COC(=O)c2cc([N+](=O)[O-])ccc2N2CCOCC2)cc1` belongs “inactive”.
Next, `Cc1ccccc1Nc1nc(N)nc(COC(=O)c2cccc(S(=O)(=O)N(C)C)c2)n1`: “inactive”.
Turning to `C/C(=N\NC(=O)c1c([N+](=O)[O-])c(C)nn1C)c1ccc(NC(=O)C2CCCC2)cc1`, the Potency entry is “inactive”.
Take `ClCc1nc2ccccc2c2ccccc12`: the Potency is 23.9 µM (active).
`O=C(Oc1ccc2ccc(OC(=O)N3CCOCC3)cc2c1)N1CCOCC1`: the Potency entry is “inactive”.
With `CNCc1ccccc1Sc1ccc(O)c(O)c1`, the Potency was 10.7 µM (active).
In the case of `COc1cccc(/C=C/C(=O)Nc2cc(S(=O)(=O)N3CCOCC3)ccc2OC)c1`, the Potency result was “inactive”.
On to `Cc1onc(-c2ccccc2)c1C(=O)Nc1cc(C(F)(F)F)ccc1N1CCOCC1`, for which the Potency result was “inactive”.
Regarding `COc1ccc(/C=N\NC(=O)c2ccccc2F)cc1COc1ccc(F)cc1F`, the Potency entry is “inactive”.
Take `CCOC(=O)c1c(C)n(C)c2ccc(OC)c(NC(=O)CN3CCN(C(=O)c4ccco4)CC3)c12`: the Potency entry was “inactive”.
Next, `COc1ccc(C(=O)/C=C/c2ccc(OC)c(Cn3nnc4ccccc43)c2)cc1`: 9.53 µM (active); `O=C(COc1ccccc1-c1ccccc1)N/N=C/c1cccc2ccccc12`: “inactive”; `COc1ccc(NC(=S)N/N=C/c2ccc(F)cc2)cc1OC`: “inactive”.
Next, `S=c1[nH]nc(-c2ccco2)n1/N=C/C(Cl)=C/c1ccccc1`: 26.9 µM (active).
As for `COc1cc(NC(=S)NC(=O)c2ccccc2F)ccc1NC(=O)c1ccco1`, the Potency entry was “inactive”.
On to `COc1cc(OC)cc(C(=O)NCC(=O)Nc2ccc(-c3ccccc3)cc2)c1`, for which the Potency result is “inactive”.
On to `O=C(/C=C/c1ccco1)NC(=S)Nc1cccc(-c2nc3ccccc3o2)c1`, for which the Potency result was “inactive”.
To `COc1ccc(C)cc1NS(=O)(=O)c1ccc(-c2cnc(C3CC3)o2)cc1` belongs “inactive”; to `CN(C)c1nc(=Nc2cccc(Cl)c2)ss1`, 10.7 µM (active); to `Cc1cc(NC(=O)CSc2nc3ccccc3c(=O)n2C2CCCC2)no1`, “inactive”.
Turning to `COC(=O)c1cnc(Oc2ccc(NC(=O)NC(=O)c3c(OC)cccc3OC)cc2)cc1C(F)(F)F`, the Potency entry was “inactive”.
On to `COc1ccc(CNc2nc(NCc3ccc(OC)cc3)c3ncn(C4CCCC4)c3n2)cc1`, for which the Potency result is “inactive”.
To `CC(C)N=C(NS(=O)(=O)c1ccccc1)C(Cl)(Cl)Cl` belongs 26.9 µM (active); to `CCCC(=O)Nc1ccc2c(c1)nc(CN1CCN(C(=O)OCC)CC1)n2CC`, “inactive”; to `CCOC(=O)C1CCN(S(=O)(=O)c2c(Cl)ccc3nonc23)CC1`, 3.01 µM (active).
As to `COc1ccccc1NC(=O)COc1ccc(-c2nn(C)c(=O)c3ccccc23)cc1`, the Potency result was “inactive”.
For the compound `Cc1c(CCC(=O)NCCC(=O)O)c(=O)oc2c(C)c3oc4c(c3cc12)CCCC4`, the Potency result was “inactive”.
For `COCCn1c(-c2cccc([N+](=O)[O-])c2)nc2c1c(=O)[nH]c(=O)n2Cc1ccccc1`, the Potency entry is “inactive”.
Next, `Cc1ccc(OCCN2C(=O)C(=O)c3cc(C)ccc32)cc1`: “inactive”; `COc1ccc(C(=O)n2c(-c3ccco3)nc3ccccc32)cc1`: “inactive”.
As to `Nc1cc(=O)[nH]c(SCC(=O)Nc2cc(Cl)cc(Cl)c2)n1`, the Potency result was “inactive”.
Next, `CCOc1cccc(C2CC(=O)Nc3cc(OC)c(OC)cc32)c1` (stereo not drawn): “inactive”; `CCOC(=O)C1CCN(C(=O)CSc2cc(=O)n(CC)c3ccccc23)CC1`: “inactive”.
For the compound `COc1ccc(S(=O)(=O)Nc2cc3c(C(C)=O)c(C)oc3c3ccccc23)cc1`, the Potency entry was “inactive”.
For `COc1ccccc1-c1noc(CSc2nc(N)cc(=O)[nH]2)n1`, the Potency entry is “inactive”.
As for `Cn1c(=O)[nH]c(=O)c2c1nc(SCC(N)=O)n2Cc1cccc(Br)c1`, the Potency result is “inactive”.
Next, `O=C(Oc1c(Cl)cc(Cl)c2cccnc12)c1cccs1`: 23.9 µM (active).
Take `N#CC1=C(N)Oc2cc(N)ccc2C1c1cccc(Br)c1` (stereo not drawn): the Potency result was “inactive”.
For `CC1CCCN(c2ccc([N+](=O)[O-])cc2C(=O)c2ccccc2)C1` (stereo not drawn), the Potency result was “inactive”.
Turning to `O=C1NC(=Nc2ccc(O)cc2)S/C1=C\C=C\c1ccco1`, the Potency result is “inactive”.
For the compound `CN(C)/C=N/c1sc2c(c1C#N)CCCC2`, the Potency result is “inactive”.
For `C=CCOc1ccc(/C=C2\SC(N)=NC2=O)cc1OC`, the Potency entry was “inactive”.
As to `COc1ccc(/C=C/C(=O)Nc2cc(S(=O)(=O)N3CCOCC3)ccc2OC)cc1`, the Potency entry was “inactive”.
On to `CC1=CC(C)(C)N(S(=O)(=O)c2ccc(C)cc2)c2ccc(C)cc21`, for which the Potency entry is “inactive”.
Take `COc1ccc(OC)c(Nc2c3c(nc4ccccc24)CCC3)c1`: the Potency result is “inactive”.
Regarding `C=CCNC(=S)N/N=C/c1cn(C)c2ccccc12`, the Potency result was “inactive”.
Turning to `CCc1c(C)c(C#N)c2nc3ccccc3n2c1Cl`, the Potency is 0.953 µM (active).
With `CCOC(=O)c1[nH]c(C)c(C(=O)c2cc(F)ccc2F)c1C`, the Potency entry is “inactive”.
With `CCOC(=O)c1[nH]c(C)c(C(=O)OCC)c1C`, the Potency result was “inactive”.
Turning to `Cc1cccc(NS(=O)(=O)c2ccc(C3CCCCC3)cc2)n1`, the Potency is 13.5 µM (active).
With `O=c1cc(-c2ccccc2)[nH]c2ccccc12`, the Potency result is “inactive”.
For `CCOC(=O)C1=C(COC(=O)/C=C/c2ccc(O)c(OC)c2)NC(=O)NC1C` (stereo not drawn), the Potency result was “inactive”.
For the compound `CNC(=S)N/N=C(\C)c1ccc2c(c1)OCCO2`, the Potency result is “inactive”.
To `CCOc1cc(/C=N\NC(N)=O)cc(Br)c1OC(C)C` belongs “inactive”; to `O=S1(=O)C=C(Sc2nc3cc(Cl)ccc3o2)c2ccccc21`, 8.49 µM (active).
Consider `O=C(CCCN1C(=O)/C(=C/c2ccccc2OC(F)F)SC1=S)Nc1cccnc1`, for which the Potency is 30.1 µM (active).
As for `COc1ccc(/C=C/C(=O)c2cc(F)ccc2OC(=O)c2ccc(OC)c(OC)c2)cc1OC`, the Potency was 7.57 µM (active).
Regarding `COc1ccc(N(C(=O)c2ccccc2C)S(=O)(=O)c2cccs2)cc1`, the Potency result is “inactive”.
Next, `N=C1SCC(=O)N1c1ncc(Cc2cccc(Cl)c2)s1`: 3.01 µM (active).
To `CCn1c(=O)c([N+](=O)[O-])c(Cl)c2ccccc21` belongs 2.39 µM (active); to `CC(C)N1C(=O)/C(=C\c2nc3ccccc3c(=O)[nH]2)c2ccccc21`, 23.9 µM (active).
